From PubChem BioAssay AID1159580 (chemical genetic matrix, 2015)
Values joined by “and” are separate entries in the source; they are usually repeats but may differ in a detail not shown here. Equal entries are not always repeated. Screen size: about 5,500 compounds; about 2,000 (36%) were called active. About 18% were inconclusive and are not listed. Rule as the data show it: active = normalized growth mostly below about 0.91 (no sharp cut-off); inconclusive = no clear call, values can overlap the other calls; inactive = mostly above about 0.92. Some of the results follow.

Assay: chemical genetic growth profiling, strain panel (AID 1159580);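 also: tested at 20 µM; growth read once vehicle control cultures reached saturation at 30 °C; 1 = growth at the plate median or of vehicle wells; lower values mean less growth of the strain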
Settings: S. cerevisiae deletion strains, growth OD

Measured: normalized growth

Nc1ncnc2c1ncn2C1O[C@H](COP(=O)(O)O)[C@@H](O)[C@H]1O (stereo partly specified)
inactive: locus YAL013W, strain DEP1, hits give low values 1.01 | locus YAL021C, strain ccr4, hits give low values 0.996 | locus YAL026C, strain drs2, hits give low values 1 | locus YAL030W, strain snc1, hits give low values 0.997 | locus YBL061C, strain skt5, hits give low values 0.999 | locus YBR009C, strain hhf1, hits give low values 0.95 | locus YBR021W, strain FUR4, hits give low values 1.01 | locus YBR023C, strain chs3, hits give low values 0.99 | locus YBR171W, strain sec66, hits give low values 1 | locus YBR229C, strain ROT2, hits give low values 1.01 | locus YBR231C, strain swc5, hits give low values 1.01 | locus YBR279W, strain paf1, hits give low values 0.999 | locus YCL011C, strain gbp2, hits give low values 0.991 | locus YCL016C, strain dcc1, hits give low values 0.982 | locus YCL069W, strain vba3, hits give low values 0.996 | locus YCR088W, strain abp1, hits give low values 0.988 | locus YDL005C, strain med2, hits give low values 1.03 | locus YDL035C, strain GPR1, hits give low values 1.04 | locus YDL040C, strain nat1, hits give low values 1 | locus YDL074C, strain BRE1, hits give low values 1.03 | locus YDL101C, strain DUN1, hits give low values 1.01 | locus YDL134C, strain PPH21, hits give low values 1.02 | locus YDL185W, strain tfp1, hits give low values 0.992 | locus YDR001C, strain nth1, hits give low values 0.997 | locus YDR069C, strain doa4, hits give low values 1.04 | locus YDR137W, strain rgp1, hits give low values 1 | locus YDR150W, strain NUM1, hits give low values 1.02 | locus YDR159W, strain sac3, hits give low values 0.95 | locus YDR162C, strain NBP2, hits give low values 1.01 | locus YDR195W, strain ref2 1.01 | locus YDR297W, strain sur2, hits give low values 1.01 | locus YDR334W, strain swr1, hits give low values 1 | locus YDR335W, strain msn5, hits give low values 1 | locus YDR392W, strain spt3, hits give low values 0.95 | locus YEL003W, strain gim4, hits give low values 1 | locus YEL037C, strain rad23, hits give low values 0.993 | locus YEL061C, strain CIN8 (second series), hits give low values 1 | locus YEL061C, strain CIN8, hits give low values 1.01 | locus YER015W, strain faa2, hits give low values 0.987 | locus YER016W, strain bim1, hits give low values 0.97 | locus YER111C, strain swi4, hits give low values 0.991 | locus YER155C, strain BEM2 (second series), hits give low values 1.05 | locus YER155C, strain BEM2, hits give low values 1.01 | locus YER167W, strain BCK2, hits give low values 1.03 | locus YFR010W, strain ubp6, hits give low values 1.01 | locus YGL078C, strain dbp3, hits give low values 0.993 | locus YGL167C, strain pmr1, hits give low values 1 | locus YGL173C, strain kem1, hits give low values 0.995 | locus YGL227W, strain vid30, hits give low values 1.01 | locus YGL240W, strain doc1, hits give low values 1.04 | locus YGL248W, strain PDE1, hits give low values 1.02 | locus YGL253W, strain hxk2, hits give low values 0.972 | locus YGR078C, strain PAC10, hits give low values 1.02 | locus YGR229C, strain SMI1, hits give low values 1.03 | locus YGR252W, strain gcn5, hits give low values 0.987 | locus YHR013C, strain ard1, hits give low values 0.965 | locus YHR027C, strain rpn1, hits give low values 1 | locus YHR030C, strain SLT2, hits give low values 1.01 | locus YHR079C, strain IRE1, hits give low values 1.02 | locus YHR094C, strain hxt1, hits give low values 0.955 | locus YHR129C, strain ARP1, hits give low values 1.01 | locus YHR142W, strain chs7, hits give low values 1.01 | locus YIL066C, strain RNR3, hits give low values 1.03 | locus YIL073C, strain SPO22, hits give low values 1.03 | locus YIL125W, strain kgd1, hits give low values 0.999 | locus YJL092W, strain hpr5, hits give low values 1 | locus YJL095W, strain BCK1 (second series), hits give low values 0.996 | locus YJL095W, strain BCK1, hits give low values 0.99 and 0.989 | locus YJL115W, strain asf1, hits give low values 0.998 | locus YJL129C, strain trk1, hits give low values 1 | locus YJL134W, strain LCB3, hits give low values 1.01 | locus YJL154C, strain vps35, hits give low values 0.999 | locus YJL164C, strain tpk1, hits give low values 0.967 | locus YJL166W, strain qcr8, hits give low values 1.03 | locus YJL187C, strain SWE1 (second series), hits give low values 1.03 | locus YJL187C, strain SWE1, hits give low values 0.996 | locus YJR043C, strain POL32, hits give low values 1 | locus YJR066W, strain TOR1, hits give low values 0.965
active: locus YCL029C, strain bik1, hits give low values 0.523 | locus YDL192W, strain arf1, hits give low values 0.811 | locus YDR101C, strain arx1, hits give low values 0.589 | locus YDR318W, strain mcm21, hits give low values 0.73 | locus YDR388W, hits give low values 0.209 | locus YDR502C, strain sam2, hits give low values 0.632 | locus YER110C, hits give low values 0.798 | locus YGL086W, strain mad1, hits give low values 0.74 | locus YGR135W, strain pre9, hits give low values 0.776 | locus YHR079C, strain IRE1 (second series), hits give low values 0.345 | locus YHR200W, strain rpn10, hits give low values 0.911 | locus YIR030C, strain dcg1, hits give low values 0.648 | locus YJL168C, strain set2, hits give low values 0.927
